Screening data: PubChem, National Center for Advancing Translational Sciences (NCATS)
Gal4-VP16 FLuc = VP16 counterscreen qHTS for inhibitors of ROR gamma transcriptional activity. Potency, µM (top dose mostly 53.6 µM), for the others: at the top dose activity, negative = inhibition, usual class: inhibitors. Drosophila S2 Gal4-VP16 UAS-luciferase, luminescence, 20 h. AID 2546, 2010. actives 3.5% (n = 310,000);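 also: Gal4-VP16 expression switched on by copper sulfate through the metallothionein promoter; potency is read from the fitted curve at half-maximal effect; nearly all actives have a fitted effect of over 50% in size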
GALK inhibitor = qHTS Assay for Inhibitors of Human Galactokinase (GALK) | Potency, µM (titrated, usually from 57.5 µM), inactives show at the highest dose activity change, negative = inhibition, usual class: inhibitors | Purified GALK, Kinase-Glo residual ATP luminescence | actives 0.007% (n = 270,000) | P51570 | AID 1868, 2009; also: potency is read from the fitted curve at half-maximal effect
Target sequence (P51570 whole entry, looked up): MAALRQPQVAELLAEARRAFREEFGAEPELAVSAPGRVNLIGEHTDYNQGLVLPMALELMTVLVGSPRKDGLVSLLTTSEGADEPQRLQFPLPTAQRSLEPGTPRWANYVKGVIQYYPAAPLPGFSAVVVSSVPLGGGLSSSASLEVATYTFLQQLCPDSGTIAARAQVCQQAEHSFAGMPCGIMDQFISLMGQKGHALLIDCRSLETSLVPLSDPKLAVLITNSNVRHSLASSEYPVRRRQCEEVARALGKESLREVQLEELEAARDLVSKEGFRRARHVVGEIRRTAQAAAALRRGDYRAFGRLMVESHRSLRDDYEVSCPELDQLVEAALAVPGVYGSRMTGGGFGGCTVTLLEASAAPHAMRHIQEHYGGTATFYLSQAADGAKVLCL
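Quantitative HTS: GALK 5 nM, ATP 35 uM, galactose 100 uM, 1 h room temperature, then luciferase-based ATP detection.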
TrxR1 substrate = qHTS Assay for Substrates of Mammalian Selenoprotein Thioredoxin Reductase 1 (TrxR1): qHTS; Potency, µM (highest dose often 114 µM), without a hit: top-dose activity change, negative = substrate turnover; actives 0.01% (n = 390,000); purified TrxR1 substrate turnover, NADPH consumption readout; AID 588456, 2011; Thioredoxin reductase 1, cytoplasmic (Rattus norvegicus), O89049; also: potency is read from the fitted curve at half-maximal effect; nearly all actives have a fitted effect of over 50% in size
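Rat TrxR1, dispensed at 90 nM, was prereduced with 400 uM NADPH (final) for 5 min at ~22 deg C, then incubated with compound 15 min before 400 uM selenite. A first-read NADPH fluorescence drop versus no-compound background flagged substrates.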
FBPA coupling cs = qHTS Assay for Inhibitors of Fructose-1,6-bisphosphate Aldolase from Giardia Lamblia: Coupling assay counterscreen | coupling enzyme system counterscreen, AmpLite Red fluorescence | activity change, negative = inhibition, % at 58.2 µM, hits read low | actives 0.67% (n = 290,000) | AID 2472, 2010; in the data active = activity change below about -30%
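Compounds tested against the coupling enzymes alone at 57.5 uM final; readout was AmpLite Red fluorescence (525/598 nm) after 20 min at RT.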
RORgamma inh = qHTS for inhibitors of ROR gamma transcriptional activity; Potency, µM (highest dose often 53.6 µM), for the others: at the highest dose activity change, negative = inhibition, hits mostly inhibitors; AID 2551, 2010; actives 5.4% (n = 310,000); Nuclear receptor ROR-gamma (Mus musculus), P51450; Drosophila S2 Gal4-RORgamma UAS-luciferase reporter, 20 h; also: potency is read from the fitted curve at half-maximal effect; nearly all actives have a fitted effect of over 60% in size
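ROR gamma transcriptional activity was tracked as Gal4-UAS luciferase output in stably transfected Drosophila Schneider cells, with compound added 1 hr before 700 uM copper sulfate induction and a 20 hr ambient-temperature incubation.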
rTrxR1 inhibitor = qHTS Assay for Inhibitors of Mammalian Selenoprotein Thioredoxin Reductase 1 (TrxR1): qHTS; recombinant rTrxR1, NADPH fluorescence consumption, selenite substrate; Potency, µM (doses to about 114 µM), without a hit: at the highest dose activity change, negative = inhibition, usual class: inhibitors; Thioredoxin reductase 1, cytoplasmic (Rattus norvegicus), O89049; actives 1% (n = 390,000); also: potency is read from the fitted curve at half-maximal effect; nearly all actives have a fitted effect of over 65% in size
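Rat TrxR1 (90 nM in the dispensed reagent) was pre-reduced with 400 uM NADPH for 5 min at room temperature, then incubated with compound for 15 min. After 400 uM selenite was added, NADPH fluorescence (Ex 340/Em 450 nm) was followed for 8 min.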
* = called active by the depositor; u = inconclusive; x = not tested or not shown; [ ] = dose if it differs, or a comment. Most compounds without a hit are left out; they make up all but 5.9% or so of the library. Unless noted, calls follow the shape of the dose curve; as a rule, active = well fitted curve in the direction sought with a large enough effect; inconclusive = small, poorly fitted or top-dose-only effect, or another doubt; inactive = no such curve, though single readings can be large; an effect the other way counts as inactive or inconclusive. % is scaled to controls: 0 for no effect and ±100 for the full control effect.

SMILES | Gal4-VP16 FLuc | GALK inhibitor | TrxR1 substrate | FBPA coupling cs | RORgamma inh | rTrxR1 inhibitor
O=C(c1ccco1)N1CCN(CC(=O)N2CCCc3c2c(=O)oc2ccc(O)cc32)CC1 | -12.0% | -0.3% | -8.6%[57.1 µM] | 3.9 | 5.2% | 15.8µM*
CCOc1ccccc1NS(=O)(=O)c1cccs1 | 4.6% | 0.0% | -3.2% | -40.9* | 19.2% | 2.8%
CCC12CN3CC(CC)(CN(C1)C3c1ccccc1Cl)C2O (stereo not drawn) | -5.9% | 2.8% | -1.6% | -0.5 | 4.8% | -4.4%
NS(=O)(=O)c1ccc(CNC(=O)/C=C/c2ccco2)cc1 | 0.9% | -2.1% | 4.5% | -0.1 | 7.1% | 17.8µM*
O=C(COC(=O)c1ccccc1SCC(=O)N1CCCC1)NC1CCS(=O)(=O)C1 (stereo not drawn) | x | x | -3.4% | x | x | 5.0%
COc1ccc(C2=NN(C(N)=S)C(c3ccco3)C2)cc1 (stereo not drawn) | u | 1.5% | -2.4% | -0.3 | 10µM* | -4.0%
O=C1C(NS(=O)(=O)c2ccccc2)=C(N2CCN(c3ccc(F)cc3)CC2)C(=O)c2ccccc21 | -1.3% | 0.3% | -13.9% | -20.8 | -8.1% | -11.7%
CC(C)(C)C(=O)COC(=O)CNC(=O)c1ccc(Oc2ccccc2)cc1 | -2.1% | 4.2% | -9.2% | 1.6 | 0.0% | -4.5%[57.1 µM]
CC1(c2ccccc2)NC(=O)N(CC(=O)Nc2nnc(C3CC3)s2)C1=O (stereo not drawn) | -7.7% | 4.9% | -3.8% | 1.3 | 3.5% | 9.4%
COc1ccc(C(=O)Nc2ccccc2C(=O)NC(Cc2c[nH]c3ccccc23)C(=O)O)cc1 (stereo not drawn) | -4.2% | -2.1% | -0.2% | 2.7 | 28.4% | 5.9%[57.1 µM]
COc1ccc(/C=N/NC(=S)NCC2CCCO2)cc1 (stereo not drawn) | 11.2µM* | -0.1% | -7.7% | 0.5 | 2.82µM* | -0.2%[57.1 µM]
COC(=O)C1=C(C)Nc2nc3ccccc3n2C1c1cc(OC)c(OC)c(OC)c1 (stereo not drawn) | -13.8% | 4.7% | 14.2% | 0.4 | 12.6µM* | 7.0%[57.1 µM]
CCCC(=O)OCCNc1cc(Sc2nccn2C)c2nonc2c1[N+](=O)[O-] | 5.01µM* | 0.5% | 1.3% | -7.8 | 5.62µM* | 0.562µM*
COc1ccc(CC(=O)N2N=C(C)CC2(O)c2cccnc2)cc1OC (stereo not drawn) | u | x | -1.2% | 0.9 | 11.2µM* | 9.5%
Cc1ccc(C(=O)Nc2ccc3ccccc3c2)cc1 | 11.2µM* | -0.3% | 2.7% | -6.0 | 6.31µM* | 22.9%
O=C(O)c1ccccc1[N+](=O)[O-] | 6.8% | x | x | x | 10.5% | x
CC1=NN(c2ccccc2)C(=O)C1C(=O)c1ccccc1 (stereo not drawn) | u | -0.3% | -21.0% | -0.6 | u | -20.0%
O=C(O)CCc1nnc(SCC(=O)Nc2ccc(Cl)c(C(F)(F)F)c2)[nH]c1=O | 14.2% | u | -2.1%[57.1 µM] | 28.5 | 22.2% | -3.0%[57.1 µM]
CCCCCCN(C(=O)CCCCCN1C(=O)NC(c2ccc(C3CCCCC3)cc2)C(C(=O)OCc2ccccc2)=C1C)C(C(=O)NCCCC)c1ccc(OCC(=O)OC)c(C(=O)OC)c1 (stereo not drawn) | 3.3% | -1.2% | x | -1.4 | -5.7% | x
CC(NC(=O)CSc1nc(=O)cc(N)n1-c1ccccc1)c1ccccc1 (stereo not drawn) | -5.5% | -0.3% | 3.6%[57.1 µM] | 0.2 | 6.8% | 10.6%
COc1ccccc1C(CNC(=O)c1ccc(-c2ccccc2Cl)o1)N1CCCC1 (stereo not drawn) | x | x | 3.9% | x | x | -0.1%
COc1cccc(C2=Nc3cccc4cccc(c34)N2)c1 | -6.2% | 0.0% | 3.5%[57.1 µM] | -9.9 | -15.2% | -1.1%[57.1 µM]
CC(=O)Nc1nnc(-c2ccc(Cl)s2)o1 | 5.62µM* | 0.7% | 8.5% | -0.4 | 3.55µM* | 17.9%
C=C1C(=O)C2=CC1CCC(=O)C1(C)CCC(OC(C)=O)C(C)(C)C1CC2O (stereo not drawn) | x | x | 1.3% | x | x | 50.1µM*
Cc1ccc(-c2c(C(=O)NNC(=S)NCC3CCCO3)csc2C)cc1 (stereo not drawn) | 2.9% | -0.9% | 3.1% | 2.1 | u | 7.5%
SMILES | Gal4-VP16 FLuc | GALK inhibitor | TrxR1 substrate | FBPA coupling cs | RORgamma inh | rTrxR1 inhibitor
COc1ccc(NC(=S)NC(=O)c2ccccc2Cl)cc1 | u | -2.7% | 0.0% | 1.3 | 6.31µM* | -26.7%
Cc1cc(Cl)ccc1NC(=S)NCc1ccc(Cl)cc1 | -2.1%[0.365 µM] | -2.4% | 4.8% | -0.5 | 2.82µM* | 10.1%
O=C1c2sc3nc4c(c(=O)n3c2C(=O)N1c1ccccc1)CCC4 | -3.3% | 2.3% | 11.8% | 1.8 | 36.8% | u
CC(=O)N1CCc2cc(S(=O)(=O)NCCC(=O)NCCc3ccc(C)cc3)ccc21 | 3.55µM* | 0.7% | -9.9%[57.1 µM] | 1.3 | u | -9.1%[57.1 µM]
Cc1ccc(C)c(NC(=S)/C(=C(\[O-])c2ccc(Cl)s2)[n+]2ccccc2)c1 | -12.3% | -2.3% | -2.4% | -40.3* | 20.4% | 8.1%
Cc1ccc(/C=C/C(=O)Nc2ccc(N(C)C)cc2)o1 | -13.8% | -0.5% | -6.6% | -5.4 | -4.8% | -15.1%
CN1CCN(C(c2ccc(Br)cc2)c2cc(Cl)c3cccnc3c2O)CC1 (stereo not drawn) | 0.794µM* | 13.9% | 3.5% | -3.1 | 2.82µM* | 8.91µM*
Cc1ccc(C(=O)Nc2nc(-c3ccco3)c(-c3ccco3)s2)o1 | x | x | -7.4% | x | x | 25.1µM*
O=C(NNC(=O)c1cccs1)c1ccc(Br)cc1 | -2.5% | 3.9% | -6.1%[57.1 µM] | 6.3 | 0.2% | -8.7%[57.1 µM]
CC(C)(C)OC(=O)NCC12C=CC(O1)C1C(=O)N(Cc3ccccc3)C(=O)C12 (stereo not drawn) | u | 0.1% | 10.4% | 1.6 | u | u
O=C(COc1ccc(Cl)cc1)Nc1nnc(-c2ccc3c(c2)CCCC3)o1 | u | -2.4% | 3.6% | 7.7 | -75.2% | 14.1%
Cc1cc(C)nc(N/N=C/c2ccc(N3CCOCC3)cc2)n1 | -11.7% | -1.3% | -7.5%[57.1 µM] | 1.7 | -44.7% | 2.3%[57.1 µM]
Cc1cc(=S)[nH]c2c(C)cccc12 | u | 1.3% | -7.4% | 3.5 | 11.2µM* | -9.5%
COc1cnc(-c2ccccc2)nc1Oc1cccc(C)c1 | 0.2% | 0.8% | -3.3% | 0.0 | 33.3% | -3.1%[57.1 µM]
CSc1ccccc1NC(=S)N/N=C/c1cccn1Cc1cccc(C)c1 | 5.01µM* | 4.5% | 3.6%[57.1 µM] | -0.8 | 0.891µM* | 14.5%[57.1 µM]
CC1=C(C#N)c2nc(N)c(C#N)c(C)c2/C1=C\c1ccc(OCC(=O)O)c(Cl)c1 | -5.4% | -13.3% | 9.9% | -12.4 | -13.7% | 50.1µM*
